# Assay results reported in PubChem BioAssay (NCATS).
# Several values for one entry are separate records, joined by “and”; a condition that tells them apart may be missing. Equal entries are not always repeated. Results filed as inconclusive are left out. Values without a mark were called inactive. Activity calls are given as the source filed them. Calls follow the shape of the dose curve; as a rule, active = well fitted inhibition curve with a large enough effect; inconclusive = small, poorly fitted or top-dose-only effect; inactive = flat fitted curve, though single readings scatter. Where a SMILES comes first, the peptide text is derived from it. [ ]: non-standard residue; d: D form. pGlu = O=C1CC[C@@H](C(=O)O)N1
# Tests used:
# Test in all cases: Cytotoxic Profiling of Annotated Libraries Using Quantitative High-Throughput Screening (AID 1296008); also: nearly all actives have a fitted effect of over 60% in size
# Settings in all cases: Five cell lines viability, CellTiter-Glo ATP luminescence, 48-72 h; max response: stronger effect = lower value
# [1] = test system: CRL-7250
# How it was run: (§1)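 Cells exposed to compounds for 48 or 72 hr at 37 degrees Celsius. Viability read as ATP-coupled luminescence with CellTiter-Glo after 10 min at room temperature.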
# [2] = test system: HEK293
# How it was run: as §1
# [3] = test system: HaCat
# How it was run: as §1
# % is scaled to controls: 0 for no effect and ±100 for the full control effect; potency is read from the fitted curve at half-maximal effect.
smiles,measurement,setting,value
Cc1cccc(N(C)C(=S)Oc2ccc3c(c2)C2CCC3C2)c1 (stereo not drawn),Potency,[1],29.9 µM (active)
CCCCCCCC(=O)[O-].CCCCCCCC(=O)[O-].[Zn+2],max response,[1],-4.35%
same,max response,[2],-2.75%
same,outcome,[3],inactive
CCCCCOc1ccccc1/C(=C\SC)n1ccnc1,max response,[1],-4.59%
same,Potency,[2],26.6 µM (active)
COC(=O)c1c(Cl)c(Cl)c(C(=O)OC)c(Cl)c1Cl,max response,[1],-7.84%
same,max response,[2],-21.7%
CCN(CC)CCOc1ccc(/C(=C(\Cl)c2ccccc2)c2ccccc2)cc1,max response,[1],-10.3% and -19.3%
NS(=O)(=O)c1cc2c(cc1Cl)CN(C1CCCCC1)C2=O,max response,[1],-6.27%
same,outcome,[2],inactive
CN(C)c1cc2c(Nc3ccc4c(cnn4Cc4ccccc4)c3)ncnc2cn1,max response,[1],-15%
CC(C)=CCNc1ncnc2c1ncn2[C@@H]1O[C@H](CO)[C@@H](O)[C@H]1O,Potency,[1],1.5 µM (active)
COc1ccc([C@@H]2Sc3ccccc3NC(=O)[C@@H]2O)cc1,max response,[1],-22.1%
[O-][n+]1cccc(/C(Cl)=N/OC[C@@H](O)CN2CCCCC2)c1,max response,[1],4.98%
same,max response,[2],-1.36%
same,max response,[3],2.38%
CCn1ccc(NS(=O)(=O)c2ccc(N)cc2)nc1=O,max response,[1],4.48%
same,max response,[2],-20.6%
same,outcome,[3],inactive
C[N+]1(CC2COC(c3ccccc3)(c3ccccc3)O2)CCCCC1 (stereo not drawn),max response,[1],1.41%
same,Potency,[2],10 µM (active)
same,max response,[3],-14.4%
COC(=O)CCCCC(CCSS/C(CCO)=C(\C)N(C=O)Cc1cnc(C)nc1N)SC(C)=O (stereo not drawn),outcome,[1],inactive
same,outcome,[2],inactive
same,outcome,[3],inactive
C[C@@H]1C[C@H]2[C@@H]3CCC4=CC(=O)C=C[C@]4(C)[C@@]3(F)[C@@H](O)C[C@]2(C)[C@@]1(O)C(=O)COC(=O)c1ccncc1,max response,[1],-11%
same,max response,[2],-6.52%
CCCCCN(CCCOC)C(=O)C(CCC(=O)O)NC(=O)c1ccc(Cl)c(Cl)c1 (stereo not drawn),max response,[1],-0.363%
same,max response,[2],-5.64%
Nc1ncnc2c1ncn2Cc1c(F)cccc1Cl,max response,[1],-8.42%
same,outcome,[2],inactive
Cc1ccc(C(=O)C(=O)O)cc1C,max response,[1],-7.54%
same,outcome,[2],inactive
C/C(=N\O)[C@@H](C)NCC(C)(C)CN[C@H](C)/C(C)=N/O,outcome,[1],inactive
same,max response,[2],-22.3%
same,max response,[3],-13.6%
CCN(CC)CCN,max response,[1],3.12%
same,max response,[2],2.25%
COCCc1ccc(OCC2CO2)cc1 (stereo not drawn),max response,[1],1.12%
same,max response,[2],1.88%
CCNC(=O)[C@@H]1CCCN1C(=O)[C@H](CCCN=C(N)N)NC(=O)[C@H](CC(C)C)NC(=O)CNC(=O)[C@H](Cc1ccc(O)cc1)NC(=O)[C@H](CO)NC(=O)[C@H](Cc1c[nH]c2ccccc12)NC(=O)[C@H](Cc1cnc[nH]1)NC(=O)[C@@H]1CCC(=O)N1 ([pGlu]HWSYGLRP-NHEt),outcome,[1],inactive
same,max response,[2],-8.7%
Cc1oc(=O)oc1COC(=O)[C@@H]1N2C(=O)[C@@H](NC(=O)[C@H](N)c3ccccc3)[C@H]2SC1(C)C,max response,[1],-5.05%
same,max response,[2],-0.753%
same,outcome,[3],inactive
CNC(=O)c1cnn(-c2nc(N)c3ncn([C@@H]4O[C@H](CO)[C@@H](O)[C@H]4O)c3n2)c1,max response,[1],-10.9%
same,outcome,[2],inactive
O=C1c2ccccc2CCc2ccccc21,max response,[1],2.21%
same,max response,[2],-2.77%
same,outcome,[3],inactive
CC(C)(C)NCC(O)COc1ccccc1OCC1CCCO1 (stereo not drawn),max response,[1],-2.81%
same,max response,[2],-1.05%
Nc1ncnc2n[nH]c(Nc3ccc(F)cc3)c12,Potency,[1],10.3 µM (active)
C[C@@H](O[C@H]1OCCN(Cc2n[nH]c(=O)[nH]2)[C@H]1c1ccc(F)cc1)c1cc(C(F)(F)F)cc(C(F)(F)F)c1,max response,[1],4.27%
CN1[C@@H]2CC[C@H]1CC(NC(=O)n1c(=O)[nH]c3ccccc31)C2 (stereo partly drawn),max response,[1],-3.19%
same,max response,[2],-4.57%
CC(C)(C)C1CCC(CC2=C(O)c3ccccc3C(=O)C2=O)CC1 (stereo not drawn),max response,[1],-5.3%
same,max response,[2],0.617%
same,max response,[3],-2.75%
c1ccc2occc2c1,max response,[1],-10.5%
same,max response,[2],-7.13%
O=c1[nH]sc2cc(Cl)ccc12,max response,[1],-108%
same,max response,[2],-119%
Cc1onc(-c2c(Cl)cccc2Cl)c1C(=O)Cl,outcome,[1],inactive
same,max response,[2],-4.58%
same,max response,[3],-4.26%
O=C(CS(=O)Cc1ccco1)NC/C=C\COc1cc(CN2CCCCC2)ccn1 (stereo not drawn),max response,[1],-3.38%
same,max response,[2],0.0112%
same,max response,[3],-5.87%
CC(C)(C)CC(=O)OCC(=O)[C@@]1(O)CC[C@H]2[C@@H]3CCC4=CC(=O)C=C[C@]4(C)[C@H]3[C@@H](O)C[C@@]21C,max response,[1],-1.84%
same,Potency,[2],15 µM (active)
same,outcome,[3],inactive
CCCCCCCCCCCCCCCCCCN(C)C,max response,[1],-11.6%
same,max response,[2],-2.54%
Nc1ccc2c(c1)CN1C(=O)c3ccccc3C1=N2,Potency,[1],8.2 µM (active)
same,Potency,[2],5.8 µM (active)
CCN1CCCC1CN (stereo not drawn),max response,[1],3.84%
same,outcome,[2],inactive
O=C(O)/C=C(\CC(=O)O)C(=O)O,max response,[1],4.3%
same,outcome,[2],inactive
same,outcome,[3],inactive
O=C(O)C(=O)Nc1cccc(-c2nn[nH]n2)c1,max response,[1],-0.0138%
same,outcome,[2],inactive
same,max response,[3],-5.35%
N[C@@H](Cc1cc(I)c(O)c(I)c1)C(=O)O,max response,[1],1.61%
same,max response,[2],-5.41%
same,max response,[3],4.36%
CC(=O)CC/C=C(\C)CC/C=C(\C)CC/C=C(\C)CCC=C(C)C,outcome,[1],inactive
same,outcome,[2],inactive
same,max response,[3],-9.87%
CC(C)C(=O)OCc1cccc(OC(=O)[C@@H]2N3C(=O)[C@@H](NC(=O)Cc4ccccc4)[C@H]3SC2(C)C)c1,outcome,[1],inactive
same,outcome,[2],inactive
same,max response,[3],-11.1%
CO/N=C(\C(=O)O)c1csc(NC(=O)CCl)n1,outcome,[1],inactive
same,max response,[2],-4.55%
same,outcome,[3],inactive
CN(C)CCCOC1(Cc2ccccc2)CCCCCC1,outcome,[1],inactive
same,outcome,[2],inactive
same,max response,[3],-13.3%
Cc1cnc(NS(=O)(=O)c2ccc(N)cc2)nc1,outcome,[1],inactive
same,max response,[2],-11.8%
same,outcome,[3],inactive
CC1c2ccccc2CN1NC(=O)c1ccc(Cl)c(S(N)(=O)=O)c1 (stereo not drawn),max response,[1],-8.72%
same,max response,[2],-4.92%
same,max response,[3],0.897%
Cc1cccc(OCC(O)CNC(C)(C)C)c1C (stereo not drawn),max response,[1],-7.39%
same,max response,[2],-11.8%
same,outcome,[3],inactive
CNC(=O)c1c(I)c(NC(C)=O)c(I)c(C(=O)O)c1I,max response,[1],-1.99%
same,max response,[2],-7.17%
same,outcome,[3],inactive
Nc1ccc(C(=O)N2CC3CC(CN(Cc4ccccc4)C3)C2)cc1,max response,[1],-9.41%
same,outcome,[2],inactive
same,max response,[3],3.27%
CCOc1c(N2CCOCC2)cnn(C)c1=O,max response,[1],-1.71%
same,outcome,[2],inactive
same,max response,[3],-2.94%
Cn1c(=O)c2c(ncn2CC(=O)O)n(C)c1=O,max response,[1],-0.788%
same,max response,[2],-8.26%
same,max response,[3],-42.3%
CCCCCCCCCCCC[N+](C)(C)Cc1ccccc1,Potency,[1],4.22 µM (active)
same,Potency,[2],0.841 µM (active)
same,Potency,[3],4.73 µM (active)
CCCC(=O)O[C@]1(C(=O)COC(=O)CC)CC[C@H]2[C@@H]3CCC4=CC(=O)CC[C@]4(C)[C@H]3[C@@H](O)C[C@@]21C,max response,[1],1.61%
same,max response,[2],3.26%
same,outcome,[3],inactive
N#Cc1cc(NC(=O)C(=O)O)c(Cl)c(NC(=O)C(=O)O)c1,outcome,[1],inactive
same,max response,[2],-3.47%
same,max response,[3],-3.53%
C/C(=C1\CCOC(=O)S1)N(C=O)Cc1cnc(C)nc1N,max response,[1],-21.8%
same,max response,[2],-12.5%
same,max response,[3],0.182%
CC(C)(C)c1nnc(NS(=O)(=O)c2ccccc2)s1,max response,[1],4.99%
same,outcome,[2],inactive
same,outcome,[3],inactive
COc1ccccc1N1CCN(CC(O)COc2cc(OC)c(OC)c(OC)c2)CC1 (stereo not drawn),outcome,[1],inactive
same,max response,[2],2.4%
same,outcome,[3],inactive
Cc1oc(-c2ccccc2)nc1CCC(=O)c1ccc(CC2SC(=O)NC2=O)cc1 (stereo not drawn),max response,[1],-17.6%
same,outcome,[2],inactive
same,outcome,[3],inactive
CNC[C@H](O)[C@@H](O)[C@H](O)[C@H](O)CO,max response,[1],-2.73%
same,max response,[2],-0.47%
same,max response,[3],-3.04%
CCOc1ccccc1OCC1CNCCO1 (stereo not drawn),max response,[1],-6.41%
same,outcome,[2],inactive
same,max response,[3],0.667%
O=C1Cc2cc(Cl)ccc2N1,max response,[1],-11.6%
same,max response,[2],-3.82%
same,outcome,[3],inactive
CCOC(=O)N1CCC(Nc2ccc(Cl)cc2N)CC1,max response,[1],2.37%
same,max response,[2],-13.9%
same,max response,[3],-14.7%
CC(=O)N(CC(=O)N(C)C)c1ccccc1,max response,[1],-29.6%
same,max response,[2],-63.5%
same,max response,[3],-4.61%
C=C(C)C(=O)OCC(O)CO (stereo not drawn),max response,[1],4.35%
same,max response,[2],-5.25%
same,outcome,[3],inactive
C[C@H]1C[C@@H]2[C@H]([C@@H](O)C[C@@]3(C)[C@H]2CC[C@]3(O)C(=O)CO)[C@@]2(C)C=CC(=O)C=C12,max response,[1],-5.61%
same,outcome,[2],inactive
same,outcome,[3],inactive
CC(NC(CCc1ccccc1)C(=O)O)C(=O)N1C(=O)N(C)CC1C(=O)O (stereo not drawn),max response,[1],1.99%
same,outcome,[2],inactive
same,outcome,[3],inactive
C[C@@]12CCC[C@H]1[C@@H]1CC[C@H]3C[C@@H](O)CC[C@]3(C)[C@H]1CC2,max response,[1],2.58%
same,outcome,[2],inactive
same,max response,[3],2.53%
CCCc1ncc(C(=O)O)s1,max response,[1],-9.12%
same,max response,[2],4.41%
same,outcome,[3],inactive
CC(C)(C)C(O)/C=C/c1ccc2c(c1)OCO2 (stereo not drawn),outcome,[1],inactive
same,max response,[2],0.172%
same,max response,[3],-0.175%
CCOC(=O)CN1CCCC1=O,max response,[1],1.6%
same,max response,[2],-12.9%
same,max response,[3],-7.15%
